High-throughput results from PubChem.
Most compounds without a hit are left out; they make up all but 11% or so of the library.
G9a inh: blocks human histone lysine methyltransferase G9a; Q96KQ7; G9a H3K9 monomethylation, AlphaScreen, 2 h; Potency, µM (top dose mostly 102 µM), actives largely listed as inhibitors; hit rate 8.8% among 350,000; AID 504332; also: nearly all actives have a fitted effect of over 75% in size
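G9a (20 nM) was preincubated 15 min with compound, then reacted 2 h at room temperature with 500 nM biotin-H3K9 peptide and 20 µM SAM. Monomethyl-H3K9 detected by AlphaScreen using anti-H3K9me1 antibody.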
VDR inhibitor: inhibitors of human vitamin D receptor; Potency, µM, usual class: inhibitors; VDR-SRC2-3 peptide fluorescence polarization, 2 h; P11473; hit rate 0.93% among 400,000
Target sequence (P11473 whole entry, looked up): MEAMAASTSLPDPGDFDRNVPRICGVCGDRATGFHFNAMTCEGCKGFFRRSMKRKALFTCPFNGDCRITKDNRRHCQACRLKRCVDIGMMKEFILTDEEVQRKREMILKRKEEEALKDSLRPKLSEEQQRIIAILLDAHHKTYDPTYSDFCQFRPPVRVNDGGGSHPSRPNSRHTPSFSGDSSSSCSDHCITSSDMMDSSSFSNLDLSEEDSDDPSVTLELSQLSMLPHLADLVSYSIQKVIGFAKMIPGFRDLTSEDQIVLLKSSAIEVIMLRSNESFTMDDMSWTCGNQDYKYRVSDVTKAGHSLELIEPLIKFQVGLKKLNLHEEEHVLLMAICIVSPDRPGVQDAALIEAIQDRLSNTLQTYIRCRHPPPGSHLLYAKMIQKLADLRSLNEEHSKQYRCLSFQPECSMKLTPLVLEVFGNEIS
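After 23 nl compound addition and a short centrifugation, plates sat for 2 hours at ambient temperature; polarization of fluorescence then indicated loss of VDR binding to peptide SRC2-3.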
HP1b binding inh: blocks HP1-beta chromodomain binding to methylated histone tails. P83916. AlphaScreen HP1-beta / biotin-H3K9me3 peptide binding. Potency, µM (top dose mostly 114 µM), actives largely listed as inhibitors. hit rate 0.56% among 390,000. AID 540317; also: nearly all actives have a fitted effect of over 70% in size
Target sequence (P83916 whole entry, looked up): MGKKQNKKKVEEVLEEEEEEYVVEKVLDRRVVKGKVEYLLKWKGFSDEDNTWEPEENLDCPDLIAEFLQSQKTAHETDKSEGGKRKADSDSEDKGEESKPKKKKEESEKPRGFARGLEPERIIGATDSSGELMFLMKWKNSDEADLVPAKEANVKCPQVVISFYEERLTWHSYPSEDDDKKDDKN
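AlphaScreen: HP1-beta (50 nM) preformed 30 min with biotin-H3(1-18)K9me3 peptide (50 nM) in PBS pH 7.4, 0.01% Tween-20. Compound added for 30 min at RT, then streptavidin donor/nickel chelate acceptor beads (10 ug/mL) for 30 min.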
PLK1 PBD inh: PLK1 (human) polo-box domain binding inhibition. AID 720504. P53350. Plk1 PBD binding of FITC phosphopeptide, fluorescence polarization. hit rate 2.8% among 360,000. Potency, µM, most hits filed as inhibitors; also: series mostly up to about 57 µM; nearly all actives have a fitted effect of over 65% in size
BAZ2B block: BAZ2B (human) inhibition; Q9UIF8; AlphaScreen BAZ2B-H3K14Ac peptide displacement; Potency, µM (highest dose often 114 µM), hits mostly inhibitors; hit rate 4.4% among 360,000; AID 504333; also: nearly all actives have a fitted effect of over 60% in size
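Complex of BAZ2B and biotin-H3K14Ac (50 nM apiece) forms over 30 min at RT, then faces library compounds up to 110 uM for another 30 min; AlphaScreen beads added, 20 min dark incubation, luminescence read.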
JMJD2A Tudor: JMJD2A Tudor domain (human) inhibition | O75164 | AlphaScreen JMJD2A-Tudor / H3K4me3 peptide binding | Potency, µM (doses to about 114 µM), hits mostly inhibitors | hit rate 4.4% among 390,000; also: nearly all actives have a fitted effect of over 50% in size
Of the large screens only hits and unclear results are named; the others gave an inactive call; ! = not confirmed by another sample. Calls follow the shape of the dose curve; as a rule, active = well fitted curve in the direction sought with a large enough effect; inconclusive = small, poorly fitted or top-dose-only effect, or another doubt; inactive = no such curve, though single readings can be large; an effect the other way counts as inactive or inconclusive.

CCCc1nnc2n1N=C(c1ccc([N+](=O)[O-])cc1)CS2	G9a inh 71µM
CCN(CC)S(=O)(=O)c1cccc(C(=O)N/N=C(\C)c2ccc(O)cc2O)c1	BAZ2B block 8.9µM, JMJD2A Tudor inconclusive
COC(=O)c1cccc(NS(=O)(=O)c2ccc(OC)c(C(=O)N3CCOCC3)c2)c1C	none
Nc1nnc(SCC(=O)Nc2ccc(S(=O)(=O)N3CCOCC3)cc2)s1	G9a inh inconclusive
O=c1c(-c2ccc([N+](=O)[O-])cc2)coc2c(O)c(O)ccc12	G9a inh 8.9µM, BAZ2B block 40µM
O=C(O)c1cscc1-c1cccc2ccccc12	none (no result: G9a inh, VDR inhibitor, HP1b binding inh, BAZ2B block, JMJD2A Tudor)
Cc1ccc(C)n1-c1ccc(C(=O)N/N=C/c2ccncc2)cc1	HP1b binding inh inconclusive, PLK1 PBD inh inconclusive, JMJD2A Tudor 79µM (no result: BAZ2B block)
CCC1=NN2C(=N)/C(=C\c3cccn3-c3ccc(C)c(C)c3)C(=O)N=C2S1	PLK1 PBD inh inconclusive, JMJD2A Tudor inconclusive
Cc1cccc(NC(=O)c2c(NC(=O)c3cccs3)sc3c2CCC(C)C3)c1 (stereo not drawn)	none (no result: PLK1 PBD inh)
COCCNC(=O)CN1C(=O)CCn2nc(-c3cn(C)c4ccccc34)cc21	none (no result: PLK1 PBD inh)
Cc1ccc(OCCCn2ccnc2)c(Br)c1	G9a inh 14µM, HP1b binding inh inconclusive, BAZ2B block 56µM, JMJD2A Tudor 22µM
CCOc1ccc(CCNC(=O)c2ccc(-c3nc(CSc4ccccc4)c(C)o3)cc2)cc1	none (no result: PLK1 PBD inh)
Cc1c(C(=O)c2ccccc2)c2ccccn2c1CCc1ccccn1	G9a inh 40µM, BAZ2B block 71µM
CCn1cnc2sc(C(=O)Oc3ccc(Br)cc3)c(C)c2c1=O	none
O=C(N/N=C/c1cccc2nccnc12)c1ccncc1	BAZ2B block 17.8µM, JMJD2A Tudor 56.2µM
COc1ccc(OC)c(N2C(=O)[C@@H]3C(c4ccccc4Cl)=NO[C@@H]3C2=O)c1	HP1b binding inh 18µM, PLK1 PBD inh 19µM, BAZ2B block 32µM, JMJD2A Tudor inconclusive
O=C(/C=C/Sc1ccc(C(F)(F)F)cn1)c1ccccc1	VDR inhibitor 79µM
O=C1C2C3C=CC(C3)C2C(=O)N1CNc1ccc(O)cc1 (stereo not drawn)	G9a inh 2.2µM, BAZ2B block 45µM (no result: VDR inhibitor, HP1b binding inh, PLK1 PBD inh, JMJD2A Tudor)
COc1ccc(NC(C)C(=O)N2CCN(Cc3ccccc3)CC2)cc1 (stereo not drawn)	G9a inh inconclusive
COc1ccc(NC(=O)CSc2nnc(Cc3cccn3C)n2CCc2ccccc2)c(OC)c1	BAZ2B block 50µM, JMJD2A Tudor inconclusive
CCOc1ccc(Cl)cc1CNCCCSc1nnnn1C	none (no result: PLK1 PBD inh)
COc1cccc(CNc2ccc(F)c(Cl)c2)c1O	JMJD2A Tudor inconclusive
COC(=O)C(NC(=O)c1ccccc1C(=O)O)c1ccc2ccccc2c1 (stereo not drawn)	G9a inh 71µM
CN(C)c1ccc(/C=N/Nc2nncc3ccccc23)cc1	G9a inh 28µM
O=C1CC(NS(=O)(=O)c2cccnc2)CN1c1cccc(F)c1 (stereo not drawn)	G9a inh inconclusive
COc1cccc(-c2nc(-c3ccc4c(c3)NC(=O)CO4)cs2)c1	PLK1 PBD inh 13µM
C#CCOCCOCCOCCNc1nc(N2CCN(C(=O)CCCCCCCCCCNC(=O)[C@@H](CCC(=O)O)n3cc(CCCCCN)nn3)CC2)nc(N2CCN(C(=O)CCCCCCCCCCNC(=O)[C@H]([C@@H](C)CC)n3cc(CCCCCN)nn3)CC2)n1	BAZ2B block 56µM, JMJD2A Tudor inconclusive
CCN(C(=O)COc1cccc2cccnc12)C1CCS(=O)(=O)C1 (stereo not drawn)	G9a inh inconclusive, BAZ2B block 50µM
c1ccc(-c2nc3ccccn3c2NC2CCCC2)nc1	BAZ2B block 50µM, JMJD2A Tudor inconclusive
C/C(=N/NC(=O)CNC(=O)c1ccccc1F)c1ccc2c(c1)CCCC2	PLK1 PBD inh 8.44µM, JMJD2A Tudor 31.6µM
Cc1[nH]c2ccc(Br)cc2c(=S)c1C/C=C/Cl	G9a inh 35.5µM, VDR inhibitor inconclusive, PLK1 PBD inh 23.8µM, BAZ2B block inconclusive
O=C(Nc1ccc(-c2nc3ccccc3o2)c(O)c1)c1cc(-n2cnnc2)ccc1Cl	none
O=C(c1cccc(F)c1)N1CCC2(CC1)CN(Cc1ccccc1)C2	none (no result: HP1b binding inh, PLK1 PBD inh, BAZ2B block, JMJD2A Tudor)
Cc1nnc(C)n1/N=C/c1cc(Br)cc(Br)c1O	G9a inh 1.6µM, BAZ2B block 50µM
O=[N+]([O-])c1ccc(S(=O)(=O)NN=Cc2ccc(Cl)c(Cl)c2)cc1	VDR inhibitor 50µM, PLK1 PBD inh 11µM, JMJD2A Tudor inconclusive (no result: G9a inh, BAZ2B block)
Cc1cc(SCC(=O)OCC(=O)N(CCC#N)c2ccccc2)nc2ccccc12	none
Cc1ccc(Cl)cc1N1CCN(CC(=O)NC2CCCc3ccccc32)CC1 (stereo not drawn)	none
CCC1CCC(c2nnc(-c3ccc([N+](=O)[O-])cc3)o2)CC1 (stereo not drawn)	G9a inh 10µM, BAZ2B block inconclusive
CCN(CC)C(=O)[C@H]1C[C@H](CC(=O)NC(C)(C)C)C(=O)N2CCc3c([nH]c4cc(-c5ccco5)ccc34)[C@]12C	JMJD2A Tudor inconclusive (no result: G9a inh, BAZ2B block)
Cc1c(Cl)cccc1Nc1ccccc1C(=O)O	G9a inh 45µM!, VDR inhibitor 45µM!
COC(=O)[C@@]1(Cc2ccc(F)cc2)[C@H]2c3cc(C(=O)N4CCCC4)n(Cc4ccc(S(C)(=O)=O)cc4)c3C[C@H]2CN1C(=O)c1ccccc1	none (no result: G9a inh, VDR inhibitor, HP1b binding inh, BAZ2B block, JMJD2A Tudor)
COc1cccc(C(=O)NCCS(=O)(=O)NC2CCCC2)c1	G9a inh 32µM
O=[N+]([O-])c1cc(C(F)(F)F)cc([N+](=O)[O-])c1NCCNC(=S)Nc1ccc(Cl)c(Cl)c1	BAZ2B block 25µM, JMJD2A Tudor 32µM (no result: G9a inh)
CCN(CC)S(=O)(=O)c1ccc(NC2c3ncccc3C(=O)N2Cc2ccccc2)cc1 (stereo not drawn)	BAZ2B block inconclusive, JMJD2A Tudor 28µM (no result: G9a inh)
CCc1ccc(-n2cnc3cc(C(=O)NCc4ccc(C)cc4)ccc32)cc1	G9a inh inconclusive (no result: PLK1 PBD inh)
COc1ccc(-c2cc(C(=O)NC(Cc3cc4ccccc4[nH]3)C(=O)O)c(C)o2)cc1OC (stereo not drawn)	G9a inh 32µM, HP1b binding inh inconclusive, PLK1 PBD inh inconclusive
CN1CCN([C@H]2CS(=O)(=O)N[C@@H]2COCc2ccccc2)CC1	none (no result: G9a inh, VDR inhibitor, HP1b binding inh, BAZ2B block, JMJD2A Tudor)
CCCc1cc(-c2ccc(O)c(OCC)c2)c(C#N)c(N)n1	none
COc1ccc(CCNC(=O)CCNC(=O)c2ccc([N+](=O)[O-])cc2)cc1	none
Cc1[nH]nc2c1C(c1ccc(-c3ccc(Cl)cc3)o1)C(C#N)=C(N)O2 (stereo not drawn)	G9a inh 79µM, PLK1 PBD inh inconclusive, BAZ2B block 40µM, JMJD2A Tudor inconclusive
N=c1n(N)c2ccccc2n1CC(=O)c1ccc(Br)cc1	G9a inh inconclusive
CCN(c1ccccc1)S(=O)(=O)c1ccc(NC(=O)c2nc(SC(C)C)ncc2Cl)cc1	none (no result: PLK1 PBD inh)
CC(C)Nc1cc(N2CCN(C3CCCCC3)CC2)c2noc3c2c1C(=O)c1ccccc1-3	G9a inh inconclusive, HP1b binding inh inconclusive, BAZ2B block 12.6µM, JMJD2A Tudor 22.4µM (no result: PLK1 PBD inh)
